# Screening results from PubChem BioAssay.
# PP5 inh: blocks human protein phosphatase 5 activity. purified PP5c, OMFP substrate fluorescence. inhibition, % at 6.7 µM. 320,000 tested, 0.18% active;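 active = inhibition above the campaign's mean inhibition across all tested compounds plus 3 SD, cut at about 9.5% in these data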;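 note: 0% = DMSO only and 100% = 100 µM cantharidin control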
# Target sequence (P53041 whole entry, looked up): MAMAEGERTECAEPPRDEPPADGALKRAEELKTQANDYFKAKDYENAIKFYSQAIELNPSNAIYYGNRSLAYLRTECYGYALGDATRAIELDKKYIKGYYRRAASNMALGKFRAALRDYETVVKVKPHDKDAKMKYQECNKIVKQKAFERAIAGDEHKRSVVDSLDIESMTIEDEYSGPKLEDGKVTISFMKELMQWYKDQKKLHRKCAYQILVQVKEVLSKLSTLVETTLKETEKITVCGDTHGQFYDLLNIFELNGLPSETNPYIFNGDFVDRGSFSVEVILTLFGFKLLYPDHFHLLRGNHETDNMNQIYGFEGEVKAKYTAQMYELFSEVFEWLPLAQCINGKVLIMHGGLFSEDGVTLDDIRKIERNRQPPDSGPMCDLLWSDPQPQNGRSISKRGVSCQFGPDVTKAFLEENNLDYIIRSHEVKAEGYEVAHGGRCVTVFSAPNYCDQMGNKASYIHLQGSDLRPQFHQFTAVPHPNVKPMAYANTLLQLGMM
# STK33 kinase inh: inhibitors of human STK33 kinase; Q9BYT3; purified STK33, MBP phosphorylation, ADP-Glo luminescence; inhibition, % at 10 µM; 320,000 tested, 0.073% active;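 active = inhibition at or above 25%, using the most active replicate where run in duplicate; inactive = inhibition below 25%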
# HIF activator: HIF pathway transcriptional activation; AID 1910; activation, % at 7.5 µM (by protocol); U2OS HRE-luciferase reporter, luminescence; normalized: DMSO 0%, desferrioxamine 100%; 300,000 tested, 0.32% active;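 active = mean activation of at least 10% of the iron chelator positive control signal, with at least half of replicates also reaching 10%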
# Dyrk1A ADPGlo: blocks rat Dyrk1A kinase activity. inhibition, % at 12.5 µM. 310,000 tested, 0.43% active. Q63470. ADP-Glo luminescence, NFATc1 peptide; in the data active = inhibition above about 50%;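 note: plate controls were vehicle with enzyme for no effect and no enzyme for full effect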
# PP1 inh: PP1-alpha (human) inhibition in PP5 counter-screen; P62136; purified PP1alpha, OMFP fluorescence; inhibition, % at 6.7 µM; 320,000 tested, 0.9% active; AID 2235;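 active = inhibition above the mean inhibition of all tested compounds plus 3 SD, computed separately for each screening campaign, cut at about 15% in these data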
# PP1 inh confirm: human PP1 phosphatase inhibition, confirmation; AID 2358; purified PP1alpha, OMFP substrate fluorescence; 1,900 tested, 52% active; shares compounds with PP1 inh; inhibition, % at 6.7 µM;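 active = mean PP1 inhibition above a set limit taken from the earlier primary screen, cut at about 15% in these data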
# PP5 inh counter: inhibits human PP5 phosphatase in PP1 counter-screen; shares compounds with PP1 inh; purified PP5c, OMFP fluorescence; inhibition, % at 6.7 µM; 1,900 tested, 4% active; AID 2360;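 active = mean PP5 inhibition over triplicate wells above about 9.5% taken from the earlier PP1 screen, limit read from the data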
# * marks the source's active call; other numbers are inactive results; x = not tested or not shown; ! = not active in a repeat. Compounds with a hit are over-represented: about 1.5% of the library has one in this group of screens.
SMILES,PP5 inh,STK33 kinase inh,HIF activator,Dyrk1A ADPGlo,PP1 inh,PP1 inh confirm,PP5 inh counter
Cc1cc(C)c2nc(NNC(=O)c3ccc(S(=O)(=O)N4CCCC(C)C4)cc3)sc2c1 (stereo not drawn),4,0,26*,6,21*,24*,3
COC(=O)CN1C(=O)[C@H]2[C@@H](c3ccc(C)o3)N3C(=O)CN(CCO)C(=O)[C@@]3(Cc3ccccc3)[C@H]2C1=O,2,-1,0,0,-4,x,x
Cc1cc(C)nc(SCC(=O)c2ccc(F)c(C)c2)n1,0,-1,1,11,43*,-3,-4
CCOC(=O)C1=C(C)N(C)C(C)=C(C(=O)OCC)C1c1ccsc1,1,0,-1,x,1,x,x
CCn1cc(C(=O)NCc2ccco2)c(=O)c2cc(F)c(N3CCN(C(=O)c4ccco4)CC3)cc21,2,-4,0,-2,18*,8,-5
COc1ccccc1-c1sc2ccccc2c1-c1ccccc1OC,1,1,x,-6,-3,x,x
Cc1cc2c(s1)c1cnn(CC(=O)NCCc3ccccc3)c(=O)c1n2C,1,0,0,x,20*,11,-2
CCc1nnc2n1N=C(c1ccc(-c3cc(Cl)ccc3Cl)o1)CS2,2,2,0,2,23*,12,-4
CC(C)Cc1nc2c(nnn2Cc2ccccc2F)c(=O)[nH]1,-1,-1,0,5,-3,x,x
CCOc1ccc(CNC(=O)CN2C(=O)CSc3ccc(S(=O)(=O)N4CCOCC4)cc32)cc1OC,-2,-1,0,3,-6,x,x
COc1ccc(S(=O)(=O)Nc2ccc(S(=O)(=O)Nc3nccs3)cc2)cc1,4,-1,0,6,0,x,x
CC(C)(C)OC(=O)N1Cc2[nH]c3ccccc3c2C[C@@H]1C(=O)O,-2,-2,x,-1,-3,x,x
O=C(NC1CCCCCC1)C1c2ccccc2C(=O)N1Cc1cccs1 (stereo not drawn),1,-1,-1,-8,5,x,x
O=C(Cn1ncc2c([nH]c3ccccc32)c1=O)NCCc1ccc(Cl)cc1,3,-1,0,-3,18*,21*,1
Cc1ccc(C(C)C)c(OCc2nn(CC(=O)c3ccc(Cl)cc3)c3[n+]2CCCCC3)c1,3,1,-1,0,23*,-18,-1
COc1cc(CN2CCNC(=O)C2CC(=O)N2CCCO2)cc(OC)c1 (stereo not drawn),4,0,0,4,-4,x,x
O=C(NCCCO)c1c(O)c2cccc3c2n(c1=O)CCC3,3,-1,0,6,-1,x,x
NC(=O)c1ccsc1NC(=O)COC(=O)c1nc(Cl)ccc1Cl,-3,1,-2,31,45*,0,-3
O=C(N/N=C/c1ccc(O)cc1O)C(=O)N/N=C/c1ccc(O)cc1O,-3,-2,1,7,53*,30*,-7
CCOc1ccccc1NC(=O)C1C2CCC(O2)C1C(=O)O (stereo not drawn),77*,-3,1,15,77*,16*,31*
O=C(c1cccs1)C1CCCN(Cc2nc(Cc3ccccc3F)no2)C1 (stereo not drawn),1,-2,0,2,-1,x,x
COc1ccc(NC(=O)c2cc(-c3ccncc3)nc3ccc(Br)cc23)cc1OC,1,-1,-5,-5,18*,24*,0
Cc1nc(S/C(=C/c2ccc(-c3cc(Cl)ccc3C)o2)C(=O)O)n[nH]1,3,-2,x,-4,19*,18*,1
COc1cc(NS(=O)(=O)c2ccc(NC(=S)NC(=O)/C=C/c3ccc(OC)c(OC)c3)cc2)ncn1,-1,0,0,-6,0,x,x
Cc1cc(NC(c2ccc(Cl)cc2)c2ccc3cccnc3c2O)no1 (stereo not drawn),5,-1,169*,1,22*,15*,-2
SMILES,PP5 inh,STK33 kinase inh,HIF activator,Dyrk1A ADPGlo,PP1 inh,PP1 inh confirm,PP5 inh counter
COc1ccc(S(=O)(=O)Nc2ccccc2C(=O)N2CCOCC2)cc1C,2,1,-23,1,-4,x,x
CCOc1cccc(C2C(C(=O)c3ccc(C)o3)=C(O)C(=O)N2c2nccs2)c1 (stereo not drawn),-1,3,1,0,22*,11,0
COc1ccc(C(=O)NCC(c2ccco2)N2CCc3ccccc32)c(OC)c1 (stereo not drawn),1,-1,1,-1,1,x,x
C[C@@H]1O[C@@H](Oc2c(-c3ccc(O)c(O)c3)oc3cc(O)cc(O)c3c2=O)[C@H](O)[C@H](O)[C@H]1O,x,4,x,12,x,x,x
CCN(CC)CCOc1ccc(/C(=C(/Cl)c2ccccc2)c2ccccc2)cc1,4,-1,0,4,19*!,-9,1
Clc1ccc(SCc2cc(N3CCOCC3)nc(-c3ccccn3)n2)cc1,1,0,0,2,24*,32*,1
C#CCn1cc(/C=N/Nc2nc3ccccc3[nH]2)c2ccccc21,7,1,5,10,22*,24*,2
N#C/C(=C/c1cn(-c2ccccc2)nc1-c1cccc(OCc2ccc(F)cc2)c1)C(=O)NCCCn1ccnc1,5,-1,-2,-1,22*,8,-3
CCCCSc1nc(C)cc(SCC(=O)N/N=C/c2cccc(OC)c2O)n1,3,-2,21*,-1,21*,12,1
O=C(O)c1cc(-c2cccs2)nn1-c1ccc(F)cc1,0,0,-1,1,19*,18*,-2
CCOC(=O)c1cnc(-n2nc(C)cc2C)nc1NNc1cc(-c2ccccc2)nc(C)n1,2,-2,0,x,-7,x,x
O=C(N/N=C/c1ccccn1)c1ccc(Cl)c(Cl)c1,0,3,7,9,0,x,x
Cc1cc(NC(=O)CCC(=O)N(Cc2ccc(F)cc2)C(C(=O)NC2CCCC2)c2ccco2)no1 (stereo not drawn),0,-2,0,-5,3,x,x
O=c1[nH]c(NCCO)nc2c1C1(CCCCC1)Cc1ccccc1-2,1,6,x,2,19*,2,0
O=C(COC(=O)/C=C/c1ccccc1)NNC(=O)c1ccccc1F,x,x,x,0,x,x,x
Cc1ccc(Cl)cc1NC(=O)[C@@H]1CCC(=O)N1C1OC(=O)c2ccccc21 (stereo partly drawn),-2,-2,0,-5,-4,x,x
COc1cc2ccccc2cc1C(=O)Nc1ccc2oc(=O)ccc2c1,-1,7,-16,3,24*,11,-6
Cc1ccc(S(=O)(=O)N(C)C)cc1NC(=S)Nc1cccc2ccccc12,-4,-1,1,4,8,x,x
COc1cc(C2C(C(=O)c3ccco3)=C(O)C(=O)N2Cc2ccccc2)ccc1O (stereo not drawn),0,1,0,1,1,x,x
CCOc1ccc(C2NC(=O)Cc3cc(OC)c(OC)cc32)cc1 (stereo not drawn),-1,0,-1,-2,24*,-2,1
CCOc1cccc(/C=N/Nc2ccc(S(=O)(=O)N(CC)CC)cn2)c1O,-1,-1,9.8*,-6,31*,33*,-2
